A selection: hits, their analogues and other compounds. The true share with any hit is near 1.6%.
PERK inh: block of dimerizer-induced PERK translation repression, primary screen, PERK inhibitor project, CHO PERK-DD cells, SEAP luminescence, HTS; AID 1416, 2008; CHO PERK-DD fusion, SEAP luminescence translation reporter; actives 0.17% (n = 220,000); inhibition, % at 5.6 µM;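 active means inhibition above the mean inhibition of all tested compounds plus 3 SD, set separately per screening campaign, cut at about 2.9% in these data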;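 further: PERK kinase domain activated by AP20187 dimerizer at 100 nM; 0% = DMSO with dimerizer and 100% = rapamycin at 8.4 µM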
CR mimetic SO: reduction of superoxide in aged yeast, primary screen, HTS; S. cerevisiae aged cells, superoxide DHE fluorescence; active compounds read low; superoxide response (% of plate mean), % at 10 µM; actives 0.18% (n = 330,000);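 active means superoxide response under a set limit, about three screen SD below normal, cut at about 65% in these data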;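 further: yeast aged for seven days with compound at 30 °C before DHE staining; 100% = average MFI of all compound-treated wells on the plate with controls excluded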
V-ATPase pHluor: regulators of yeast V-ATPase proton pumping, primary screen, pHLuorin cytosolic pH fluorescence; S. cerevisiae; response, % at 10 µM; actives 0.37% (n = 350,000); in the data active means response mostly above about 7.3%, no sharp cut-off; inactive means mostly below about 5.4%; further: actives read high
NALP1 inh: NALP1 inflammasome inhibitors in reconstituted yeast, colorimetric, S. cerevisiae, triplicate retest. S. cerevisiae NALP1/ASC/caspase-1 growth, X-gal OD620, 72 h. inhibition, % at 10 µM. AID 2071, 2009. actives 0.61% (n = 280,000); in the data active means inhibition mostly above about 24%, no sharp cut-off; inactive means mostly below about 32%
Rce1 inhib: yeast Rce1p protease inhibitors, primary screen, biochemical, fluorescence, cell-free homogeneous. CAAX prenyl protease 2 (Saccharomyces cerevisiae (strain ATCC 204508 / S288c)), Q03530. yeast membranes, quenched prenylated peptide cleavage fluorescence. calls only. actives 0.27% (n = 290,000);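 active means fall in fluorescence gain of 50% or more versus controls, with final raw signal at or below 3038400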;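 further: plate controls were neutral control wells for no effect and wells lacking membranes for full effect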
Target sequence (Q03530 whole entry, looked up): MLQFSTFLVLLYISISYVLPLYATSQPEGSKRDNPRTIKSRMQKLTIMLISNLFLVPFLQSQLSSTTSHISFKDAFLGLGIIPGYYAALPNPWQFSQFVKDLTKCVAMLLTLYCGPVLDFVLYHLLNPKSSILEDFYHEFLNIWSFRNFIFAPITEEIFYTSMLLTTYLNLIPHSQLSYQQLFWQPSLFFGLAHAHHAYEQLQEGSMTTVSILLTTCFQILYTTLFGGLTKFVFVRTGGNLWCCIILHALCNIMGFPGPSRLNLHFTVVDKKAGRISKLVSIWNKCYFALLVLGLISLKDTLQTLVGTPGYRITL
NLRP3 yeast inh: NALP3 inflammasome inhibitors in reconstituted yeast, primary screen, luminescence, uHTS. Yeast reconstituted NLRP3/ASC/caspase-1, beta-gal luminescence, 24 h. inhibition, % at 10 µM. actives 0.39% (n = 330,000). AID 2825, 2010;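 active means inhibition of 50% or more; inactive means inhibition below 50%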;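 further: plate controls were induced DMSO wells for no effect and uninduced yeast grown without galactose for full effect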
Active calls of the source: *; i = inactive; nt = no result shown; + = active, no number.

SMILES	PERK inh	CR mimetic SO	V-ATPase pHluor	NALP1 inh	Rce1 inhib	NLRP3 yeast inh
CC1(C)CCCN(C(=O)c2coc(=O)c(Br)c2)C1	0	nt	-3	5	+	nt
CCOC(=O)c1cn(-c2nc(-c3ccc(Cl)cc3)cs2)c2c(F)c(N3CC(C)OC(C)C3)c(F)cc2c1=O (stereo unspecified)	3.2*	nt	nt	4	nt	nt
Cc1ccc(SCc2c(C(=O)N/N=C/c3ccccc3)nnn2-c2nonc2N)cc1	-1	92	2	9	+	17
CC(C)(C)NCC(=Cc1ccccc1)C(=O)c1ccccc1	nt	nt	-5	nt	nt	nt
Cc1ccc(-c2c(C(=O)N/N=C/c3cccc(Cl)c3)nnn2-c2nonc2N)cc1	nt	99	4	30	+	8
Cc1ccc(S(N)(=O)=O)cc1NC(=O)C1CC2CCC1C2 (stereo unspecified)	3.0*	104	0	-1	i	11
O=C(Oc1cccc2cccnc12)c1ccc(N2C(=O)C3C4CCC(C4)C3C2=O)cc1 (stereo unspecified)	0	110	2	59*	i	-5
N#Cc1nc(-c2ccc(F)cc2)oc1N1CCN(C(=O)c2ccco2)CC1	nt	103	-2	8	i	17
O=C(c1ccc(N2CCCCS2(=O)=O)cc1)N1CCN(c2ccc(N3CCOCC3)nn2)CC1	3.0*	98	-1	20	i	2
CCC1(c2ccccc2)NC(=O)N(CC(=O)Nc2ccc3c(C)cc(=O)oc3c2)C1=O (stereo unspecified)	nt	109	-5	nt	+	17
Oc1ccc(-c2csc(Nc3ncccn3)n2)c(O)c1	0	89	15*	4	i	21
COc1cc(/C=C2\S/C(=N/S(=O)(=O)Cc3ccccc3)NC2=O)c([N+](=O)[O-])cc1OC	1	103	-3	12	i	3
CC(=NCCc1ccccc1)C1=C(O)COC1=O	0	93	0	9	i	22
O=C(OCC(=O)c1ccc[nH]1)c1ccc([N+](=O)[O-])cc1	nt	98	0	nt	nt	19
COc1ccc(CCNC(=O)CCc2ccc(OC)cc2)cc1	nt	100	-1	14	i	19
Oc1c(CN2CCCCC2)cc(Br)c2cccnc12	0	77	-1	58*	i	44
Cc1cccc(NC(=O)c2nc[nH]c2C(=O)N[C@H](C)CO)c1	nt	nt	-4	nt	nt	nt
ClC(Cl)(Cl)c1nc2ccccc2n2nncc12	nt	102	1	37*	i	25
O=C1C=CN(C2OC(CO)C(O)C2O)C(=O)C1 (stereo unspecified)	nt	nt	-3	nt	nt	nt
COc1ccc([N+](=O)[O-])cc1CSc1ccccn1	0	93	-1	0	+	14
CC(=O)Nc1ccc(OCc2cccc3ccccc23)cc1	nt	99	2	29*	i	32
COCCNC(=S)NN(c1ccccc1)c1ccccc1	2	94	0	-16	i	-5
O=C(Nc1ccc(Cl)cc1)c1ccc2ncsc2c1	nt	92	6	19	i	3
O=C(NCc1ccc2c(c1)OCO2)c1c(O)c2cccc3c2n(c1=O)CCC3	0	95	30*	2	nt	22
Cc1c(C(=O)NNC(=O)c2csc(N3CCOCC3)n2)oc2ccc(Br)cc12	nt	nt	3	nt	nt	nt
O=C(c1c[nH]c2ccccc12)C(O)C(c1ccccc1)N1CCOCC1 (stereo unspecified)	0	82	3	-7	i	-8

High-throughput results from PubChem.
